# According to PubChem BioAssay AID628 (Vanderbilt High Throughput Screening Facility, 2007):
# Out of some 64,000 compounds screened, about 2,200 (3.4%) were called active.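 Rule for the calls: active = calcium fluorescence response, raw or row-and-column corrected B-score, differing from the plate sample mean either way at a set confidence level, mostly lower; inactive = the rest.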 Many of the other results were omitted from the sample, so actives are more common in it than they were.
# Target: Muscarinic acetylcholine receptor M1 (Rattus norvegicus) (UniProt P08482)
# Sequence (P08482 whole entry, looked up): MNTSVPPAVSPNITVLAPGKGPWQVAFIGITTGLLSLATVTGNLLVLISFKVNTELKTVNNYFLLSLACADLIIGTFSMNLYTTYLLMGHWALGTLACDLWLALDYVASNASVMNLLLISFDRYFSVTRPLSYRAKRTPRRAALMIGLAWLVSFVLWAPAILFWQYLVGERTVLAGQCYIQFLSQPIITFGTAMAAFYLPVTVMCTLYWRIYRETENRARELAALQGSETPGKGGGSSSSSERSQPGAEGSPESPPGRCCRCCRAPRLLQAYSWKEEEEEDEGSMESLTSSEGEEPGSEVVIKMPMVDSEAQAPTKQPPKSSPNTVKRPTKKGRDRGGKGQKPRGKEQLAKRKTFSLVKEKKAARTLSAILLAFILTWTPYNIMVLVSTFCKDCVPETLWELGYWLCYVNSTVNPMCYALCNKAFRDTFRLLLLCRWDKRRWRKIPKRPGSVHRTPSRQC
# Assay: blocks the rat M1 muscarinic receptor response to acetylcholine (AID 628)
# Details: CHO-M1 cells, Fluo-4 calcium, ACh EC80 antagonist mode; at 10 µM; hits give low values
row,Compound,B-score
1,O=C(CCCn1c(=O)[nH]c2cc(Cl)ccc2c1=O)NCCN1CCN(c2ccccc2)CC1,12.4 (active)
2,COc1ccc(Br)cc1/C=N/n1c(C)nnc1C,0.304 (inactive)
3,Cc1ccsc1-c1nc(CSCC(=O)NCCN2CCCC2)c(C)o1,-4.42 (active)
4,Cc1cc(=O)oc(C)c1C(=O)NCc1ccc(F)cc1,-0.775 (inactive)
5,CCc1c(C)sc(NC(=O)c2ccc(Br)o2)c1C(=O)OC,-0.053 (inactive)
6,CCOc1ccc(N(CC(=O)OC)S(=O)(=O)c2c(C)noc2C)cc1,0.515 (inactive)
7,O=C(O)[C@@H]1CCCN1c1ncnc2sc3c(c12)CCC3,0.0259 (inactive)
8,Cn1c(=O)[nH]c(=O)c2c1nc(N1CCCCCC1)n2CC(=O)c1ccccc1,0.41 (inactive)
9,C/C(CC(O)(/C=N/O)c1ccccc1)=N\O (stereo unspecified),0.581 (inactive)
10,COc1ccc(CCn2c(=N)c(C(=O)NCc3ccco3)cc3c(=O)n4cccc(C)c4nc32)cc1,-2.38 (active)
11,O=C(CCN1C(=O)c2ccccc2C1=O)Nc1ccncc1,-0.0156 (inactive)
12,CCOC(=O)c1ccc(N2C(=O)CC(N3CCC(C(=O)OCC)CC3)C2=O)cc1 (stereo unspecified),-0.522 (inactive)
13,O=C(O)c1cc(S(=O)(=O)N2CCCCCC2)c(Cl)cc1Cl,-0.939 (inactive)
14,C=CCOc1ccc(/C=N/n2cncn2)cc1OC,0.195 (inactive)
15,Cn1c(=O)[nH]c(=O)c2c1nc(N1CCN(CCO)CC1)n2CCSc1nc2ccccc2s1,-0.514 (inactive)
16,OC(COc1cccc2ccccc12)CN1CCN(c2ccccn2)CC1 (stereo unspecified),-0.255 (inactive)
17,Cc1ccc2nc(NC3=NCN(CCc4ccccc4)CN3)nc(C)c2c1,-5.98 (active)
18,C=C(Br)Cn1c(CCCC)nc2ccccc21,0.344 (inactive)
19,CC(C)(C)n1nnnc1C(c1cccs1)N(Cc1cccnc1)CC1CCCO1 (stereo unspecified),-5.58 (active)
20,O=C(CN1CCOCC1)Nc1c2c(nc3c1CCC3)CCC2,-0.251 (inactive)
21,O=C(NCc1ccc(Cl)cc1)c1cc2c(nc3sccn32)s1,-0.593 (inactive)
22,CCN1CCCC1CNC(=O)c1cc2c(=O)n(C)c3ccccc3c2n1C (stereo unspecified),-1.39 (inactive)
23,CC(C)(C)c1cc(CN2CCN(CCC#N)CC2)cc(C(C)(C)C)c1O,-3.57 (active)
24,CC1CN(c2cc(=O)n(Cc3ccc(F)cc3)c(=O)[nH]2)CC(C)O1 (stereo unspecified),-0.0281 (inactive)
25,COc1ccc2oc(=O)c(C(=O)N3CCN(c4ccccc4F)CC3)cc2c1,0.203 (inactive)
26,Cn1c(=NC(=O)CSCC(=O)N2CCOCC2)sc2ccccc21,0.949 (inactive)
